Among all 190,000 compounds or so, about 4,100 (2.2%) were called active. The entries come from a sample that favours actives as a whole. Unmarked numbers belong to inactive results.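 Rule for the calls: active = thallium flux slope and its plate-corrected score both differing from the plate sample mean at a set confidence after two filtering rounds, in either direction; inactive = the rest.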

The source of these data is PubChem BioAssay AID1456 (Vanderbilt High Throughput Screening Facility, 2008).

Sequence of Solute carrier family 12 member 5 (Homo sapiens) (Q9H2X9 whole entry, looked up): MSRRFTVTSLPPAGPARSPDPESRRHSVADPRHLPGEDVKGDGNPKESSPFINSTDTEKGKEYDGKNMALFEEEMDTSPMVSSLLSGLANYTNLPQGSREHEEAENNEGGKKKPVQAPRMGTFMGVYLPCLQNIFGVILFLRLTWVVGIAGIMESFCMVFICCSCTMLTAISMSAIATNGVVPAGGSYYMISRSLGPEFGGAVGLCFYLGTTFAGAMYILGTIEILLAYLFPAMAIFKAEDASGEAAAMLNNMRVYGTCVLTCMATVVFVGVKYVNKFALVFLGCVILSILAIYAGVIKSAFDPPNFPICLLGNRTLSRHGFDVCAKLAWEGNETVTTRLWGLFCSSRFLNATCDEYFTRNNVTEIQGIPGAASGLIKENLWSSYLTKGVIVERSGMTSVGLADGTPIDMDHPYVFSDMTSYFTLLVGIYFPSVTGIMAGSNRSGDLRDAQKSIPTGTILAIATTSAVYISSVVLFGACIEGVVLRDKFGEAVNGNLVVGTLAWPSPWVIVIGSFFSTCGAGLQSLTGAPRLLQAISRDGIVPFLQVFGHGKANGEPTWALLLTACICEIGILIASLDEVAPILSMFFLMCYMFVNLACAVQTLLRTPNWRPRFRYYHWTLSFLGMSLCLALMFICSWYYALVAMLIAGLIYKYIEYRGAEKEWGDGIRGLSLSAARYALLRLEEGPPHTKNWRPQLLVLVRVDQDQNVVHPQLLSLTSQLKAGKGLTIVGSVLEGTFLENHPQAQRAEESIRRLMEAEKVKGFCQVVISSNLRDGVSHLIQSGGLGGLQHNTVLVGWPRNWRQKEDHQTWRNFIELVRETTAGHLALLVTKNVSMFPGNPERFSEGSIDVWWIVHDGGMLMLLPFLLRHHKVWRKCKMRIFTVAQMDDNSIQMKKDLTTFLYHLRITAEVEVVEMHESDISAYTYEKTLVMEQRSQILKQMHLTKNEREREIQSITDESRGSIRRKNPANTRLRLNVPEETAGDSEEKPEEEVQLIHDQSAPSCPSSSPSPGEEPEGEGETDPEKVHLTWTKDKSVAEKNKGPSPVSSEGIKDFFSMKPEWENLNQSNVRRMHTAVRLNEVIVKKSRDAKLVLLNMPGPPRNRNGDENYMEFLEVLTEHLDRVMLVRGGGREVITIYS

The experiment concerns the target Solute carrier family 12 member 5 (Homo sapiens) (UniProt Q9H2X9). The experiment is described as follows: modulation of human KCC2 ion transport – cell-based, HEK293 KCC2, FluoZin-2 fluorescence, MLSMR, primary screen (AID 1456).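 Note: slope of fluorescence scaled to starting intensity during 10 to 20 s after thallium.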 Conditions: KCC2 cells, thallium flux FluoZin-2 fluorescence; at 10 µM.
Turning to `Cc1n[nH]c(=S)n1/N=C/c1ccc(Br)o1`, the B-score of Tl+ flux slope (higher = more flux/activation; lower = inhibition) is -0.354.

Regarding `CCC1(C)Cc2c(sc3nc(SC)[nH]c(=O)c23)CO1` (stereo not given), the B-score of Tl+ flux slope (higher = more flux/activation; lower = inhibition) was 0.823.

For `COc1cccc(NC(=O)CN(C)CC(=O)Nc2ccc3c(c2)CCC3)c1`, the B-score of Tl+ flux slope (higher = more flux/activation; lower = inhibition) is -0.353.

Regarding `O=C(NNC(=O)c1csc(-c2cccnc2)n1)Nc1ccc(Cl)cc1`, the B-score of Tl+ flux slope (higher = more flux/activation; lower = inhibition) was -0.334.

Turning to `O=C(O)C(F)(F)C(NCc1ccccc1)c1ccccc1` (stereo not given), the B-score of Tl+ flux slope (higher = more flux/activation; lower = inhibition) was -0.106.

Consider `O=C(Nc1ccc2ccccc2c1)/C(=C/c1cccc(Br)c1)NC(=O)c1ccco1`, for which the B-score of Tl+ flux slope (higher = more flux/activation; lower = inhibition) is -1.51.

As for `CC(Sc1nc2ccccc2c(=O)n1Cc1ccco1)C(=O)c1ccccc1` (stereo not given), the B-score of Tl+ flux slope (higher = more flux/activation; lower = inhibition) is -0.121.

With `CCCCn1c(=S)[nH]c2ccccc2c1=O`, the B-score of Tl+ flux slope (higher = more flux/activation; lower = inhibition) is 92.1 (active).

On to `CCC(O)CNc1nc(-n2nc(C)cc2C)nc2sc3c(c12)CC(C)(C)OC3` (stereo not given), for which the B-score of Tl+ flux slope (higher = more flux/activation; lower = inhibition) is -1.67.

With `COC(=O)c1c(-c2cccs2)csc1NC(=O)CSc1ncnc2sc(C)c(C)c12`, the B-score of Tl+ flux slope (higher = more flux/activation; lower = inhibition) is 0.971.

`Cc1ccc(NC(=S)N/N=C2/CCCc3c(C)cc(C)cc32)cc1`: the B-score of Tl+ flux slope (higher = more flux/activation; lower = inhibition) is 0.076.

Regarding `O=S(=O)(NCc1ccco1)c1cnc(Cl)c(Cl)c1`, the B-score of Tl+ flux slope (higher = more flux/activation; lower = inhibition) was -2.3.

Regarding `C=CCNC(=O)COC(=O)CNC(=O)c1cc(Cl)cc([N+](=O)[O-])c1`, the B-score of Tl+ flux slope (higher = more flux/activation; lower = inhibition) was 0.057.

With `COc1ccccc1N1CCN(C(=O)CSc2nnc(-c3ccoc3C)o2)CC1`, the B-score of Tl+ flux slope (higher = more flux/activation; lower = inhibition) is -1.44.

On to `COC(=O)CSc1ncnc2c1cnn2-c1ccc(C)cc1C`, for which the B-score of Tl+ flux slope (higher = more flux/activation; lower = inhibition) is 0.528.

Consider `CN(Cc1nc(-c2cnccn2)no1)Cc1n[nH]c2c1CCCCC2`, for which the B-score of Tl+ flux slope (higher = more flux/activation; lower = inhibition) is -2.53.

As to `CCc1c(C)nc2c(-c3ccccc3)c(C)nn2c1Nc1ccc(NC(C)=O)cc1`, the B-score of Tl+ flux slope (higher = more flux/activation; lower = inhibition) is 0.635.

`Cc1cccc(NC(=O)CSc2nnc(CCNC(=O)OC(C)(C)C)o2)c1C`: the B-score of Tl+ flux slope (higher = more flux/activation; lower = inhibition) was -0.155.

As to `CCn1c(=O)cc(O)c2ccccc21`, the B-score of Tl+ flux slope (higher = more flux/activation; lower = inhibition) was 0.265.

Turning to `Cc1ccc(/C=N\n2c(-c3ccccc3)n[nH]c2=S)s1`, the B-score of Tl+ flux slope (higher = more flux/activation; lower = inhibition) is 5.99 (active).

For `O=S(=O)(c1ccccc1)N1CN(Cc2ccc(F)cc2)c2nc3ccccc3nc21`, the B-score of Tl+ flux slope (higher = more flux/activation; lower = inhibition) is -1.17.

Turning to `Cc1ccc(Oc2cnn(-c3ccccc3)c(=O)c2Br)cc1`, the B-score of Tl+ flux slope (higher = more flux/activation; lower = inhibition) was -2.71.

As for `CCOc1cccc(/C=N/NC(=S)NCCN2CCOCC2)c1O`, the B-score of Tl+ flux slope (higher = more flux/activation; lower = inhibition) is -0.223.

Consider `C/C(=N\NC(=S)Nc1ccc(C)cc1)c1cc2ccccc2o1`, for which the B-score of Tl+ flux slope (higher = more flux/activation; lower = inhibition) is 90.2 (active).

As to `COC(=O)c1sccc1NC(=O)CSc1ccccc1NS(=O)(=O)c1cc(Cl)ccc1Cl`, the B-score of Tl+ flux slope (higher = more flux/activation; lower = inhibition) was 18.4 (active).

As to `O=C(O)CCC(=O)Nc1nc2ccc([N+](=O)[O-])cc2s1`, the B-score of Tl+ flux slope (higher = more flux/activation; lower = inhibition) is -0.905.

On to `Cc1cc(C)c(C)c(S(=O)(=O)N[C@@H](C)C(=O)OC(C)C(=O)NC(N)=O)c1C` (stereo not given in full), for which the B-score of Tl+ flux slope (higher = more flux/activation; lower = inhibition) was -0.78.

As for `O=C(NCc1ccco1)C1CCCN(S(=O)(=O)c2ccccc2)C1` (stereo not given), the B-score of Tl+ flux slope (higher = more flux/activation; lower = inhibition) was -0.4.

As for `COc1cc2nc(Cl)nc(NCCO)c2cc1OC`, the B-score of Tl+ flux slope (higher = more flux/activation; lower = inhibition) is 0.407.

Consider `COc1ccc(C(=O)NC(=S)NNC(=O)c2c(-c3ccccc3)noc2C)cc1`, for which the B-score of Tl+ flux slope (higher = more flux/activation; lower = inhibition) is 11.1 (active).

Regarding `CCCC(=O)Nc1nnc(-c2ccccc2)o1`, the B-score of Tl+ flux slope (higher = more flux/activation; lower = inhibition) is 1.22.

`CN=C1C=C/C(=N/N=c2\ccn(O)cc2C)C=C1C`: the B-score of Tl+ flux slope (higher = more flux/activation; lower = inhibition) is 0.0998.

As for `CC(=O)OCCOCn1cnn2c(=O)c(Br)c(C)nc12`, the B-score of Tl+ flux slope (higher = more flux/activation; lower = inhibition) was 0.438.

With `COc1ccc(-c2onc(C)c2-c2ccc3c(c2)OCCO3)c(O)c1`, the B-score of Tl+ flux slope (higher = more flux/activation; lower = inhibition) was 0.0687.

Consider `NNC(=O)c1oc2nc(-c3ccccc3)cc(-c3ccco3)c2c1N`, for which the B-score of Tl+ flux slope (higher = more flux/activation; lower = inhibition) was 0.0896.

For the molecule `COc1ccc(CCNC(=O)c2ccco2)cc1`, the B-score of Tl+ flux slope (higher = more flux/activation; lower = inhibition) was 0.796.

As for `O=C(/C=C/Nc1ccc(S(=O)(=O)Nc2cnc3ccccc3n2)cc1)c1cccnc1`, the B-score of Tl+ flux slope (higher = more flux/activation; lower = inhibition) is -0.253.

For `CC(C)(C)C(=O)NNC(=O)c1ccc(Oc2cc(Cl)cc(Cl)c2)o1`, the B-score of Tl+ flux slope (higher = more flux/activation; lower = inhibition) was 4.1.

With `O=C(NC(=S)Nc1cccc2c(O)cccc12)c1cccc(Br)c1`, the B-score of Tl+ flux slope (higher = more flux/activation; lower = inhibition) is 1.46.

For `C=CCNC(=S)NNC(=O)c1cc(Cl)ccc1OC`, the B-score of Tl+ flux slope (higher = more flux/activation; lower = inhibition) was -0.352.

As for `O=c1c2ccccc2cnn1Cc1n[nH]c(=S)n1-c1ccccc1F`, the B-score of Tl+ flux slope (higher = more flux/activation; lower = inhibition) was 0.755.

As for `C/C(=N\NC(=S)NC1CCCCC1)c1ccc(C)o1`, the B-score of Tl+ flux slope (higher = more flux/activation; lower = inhibition) was 13.6 (active).

As for `CC(=O)NNC(=O)c1csc(Cc2c(Cl)sc3ccc(Cl)cc23)n1`, the B-score of Tl+ flux slope (higher = more flux/activation; lower = inhibition) was 13.6 (active).

Regarding `Cc1ccc(OCC(=O)NNC(=S)NCc2ccccc2)cc1`, the B-score of Tl+ flux slope (higher = more flux/activation; lower = inhibition) is 9.51 (active).

Turning to `Cc1ccc(C)c2c1cc(C)c1nnc(SCC(=O)Nc3cccc(C(=O)O)c3)n12`, the B-score of Tl+ flux slope (higher = more flux/activation; lower = inhibition) is 4.23.

With `S=C1Nc2cc(Cl)ccc2Sc2ccccc21`, the B-score of Tl+ flux slope (higher = more flux/activation; lower = inhibition) is 8.4 (active).

As to `COc1ccc(S(=O)(=O)Nc2cccnc2)c(Cl)c1Cl`, the B-score of Tl+ flux slope (higher = more flux/activation; lower = inhibition) was 0.54.

For `CCCCCC(=O)NC(=S)NNC(=O)c1ccc([N+](=O)[O-])cc1`, the B-score of Tl+ flux slope (higher = more flux/activation; lower = inhibition) was 11.7 (active).

Take `Cc1nnc(SCC(=O)N2CCc3ccccc32)n1-c1ccccc1`: the B-score of Tl+ flux slope (higher = more flux/activation; lower = inhibition) was 0.58.

As for `N#Cc1c2c(c(-c3ccccc3)[nH]c1=O)CCCC2`, the B-score of Tl+ flux slope (higher = more flux/activation; lower = inhibition) was -0.0377.
